Results filed as inconclusive are left out. Where a call stands in place of a potency, no number is given. Active and inactive are the calls of the source. Calls come from the whole dose curve; as a rule, active = well fitted curve in the direction sought with a large enough effect; inconclusive = small, poorly fitted or top-dose-only effect, or another doubt; inactive = no such curve, though single readings can be large; an effect the other way counts as inactive or inconclusive.
Columns and labels:
[1] = P-glycoprotein substrates identified in KB-8-5-11 adenocarcinoma cell line, qHTS therapeutic library screen (AID 1346987); note: nearly all actives have a fitted effect of over 65% in size; note: potency is the fitted concentration of half-maximal effect
Method in brief: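 Steps: plate 500 KB-8-5-11 cells/well in DMEM + 10% FCS (colchicine removed); pin compounds in dose-response; incubate 72 h, 37 degree C, 5% CO2; add CellTiter-Glo, 5 min; read luminescence.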

[2] = NS1 protein of Zika virus - qHTS assay to identify small molecule inhibitors in human HEK 293 cells (AID 1347053); note: series mostly up to about 46 µM; nearly all actives have a fitted effect of over 55% in size
Method in brief: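 HEK 293 cells pretreated with compound for 1 h, then infected with ZIKV MR766 (MOI 0.5) for 24 h at 37 C. NS1 detected by TR-FRET with two anti-NS1 antibodies; normalized to uninfected (0%) and infected (100%) wells.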

[3] = qHTS of pediatric cancer cell lines to identify multiple opportunities for drug repurposing: Primary screen for TC32 cells (AID 1347089); note: nearly all actives have a fitted effect of over 60% in size
Method in brief: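 In the primary qHTS, MIPE compounds were tested at 11 concentrations (0.78 nM to 46 µM) and NPC compounds at 8 (0.59 nM to 46 µM) on TC32 cells for 48 h. CellTiter-Glo luminescence gave viability.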

[4] = qHTS of pediatric cancer cell lines to identify multiple opportunities for drug repurposing: Primary screen for A673 cells (AID 1347092); note: nearly all actives have a fitted effect of over 45% in size; note: potency is the fitted concentration of half-maximal effect
Method in brief: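 48 h compound exposure, A673, 500-1,000 cells/well, 37 degrees C/5% CO2. MIPE: 11-point, 0.78 nM-46 µM; NPC: 8-point, 0.59 nM-46 µM (final). Readout CellTiter-Glo luminescence after 15 min RT.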

[5] = qHTS of pediatric cancer cell lines to identify multiple opportunities for drug repurposing: Primary screen for SK-N-MC cells (AID 1347093); note: potency is the fitted concentration of half-maximal effect
Method in brief: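 Metabolically active cells were quantified by ATP-dependent luminescence (CellTiter-Glo, 15 min at room temperature) following 48 h treatment. Cells had been plated at 500-1,000 per well and settled for 5 h beforehand.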

[6] = qHTS of pediatric cancer cell lines to identify multiple opportunities for drug repurposing: Primary screen for U-2 OS cells (AID 1347096); note: nearly all actives have a fitted effect of over 50% in size
Method in brief: (§1)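 Cells (500-1,000/well) rested 5 h, then received compounds for 48 h; metabolically active cells were measured by CellTiter-Glo luminescence. Final concentrations spanned up to 46 µM (MIPE, 11-point) or 0.59 nM-46 µM (NPC, 8-point) in primary screens, 11-point in follow-ups.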

[7] = qHTS of pediatric cancer cell lines to identify multiple opportunities for drug repurposing: Primary screen for Saos-2 cells (AID 1347097); note: nearly all actives have a fitted effect of over 40% in size; note: potency is the fitted concentration of half-maximal effect
Method in brief: (§2)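 Phenotypic viability qHTS, 48 h compound exposure, CellTiter-Glo luminescence read-out; multi-concentration dosing so that potency and efficacy derive directly from the primary screen's curves.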

[8] = qHTS of pediatric cancer cell lines to identify multiple opportunities for drug repurposing: Primary screen for SK-N-SH cells (AID 1347098); note: nearly all actives have a fitted effect of over 65% in size; note: potency is the fitted concentration of half-maximal effect
Method in brief: as §1

[9] = qHTS of pediatric cancer cell lines to identify multiple opportunities for drug repurposing: Primary screen for DAOY cells (AID 1347090); note: series mostly up to about 46 µM; nearly all actives have a fitted effect of over 55% in size
Method in brief: (§3)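 Cell viability, CellTiter-Glo luminescence; 500-1,000 cells/well, 8- or 11-point titration, 48 h compound exposure at 37 degrees C, 5% CO2. Controls: DMSO neutral, bortezomib 2.3 µM final as positive.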

[10] = qHTS of pediatric cancer cell lines to identify multiple opportunities for drug repurposing: Primary screen for SJ-GBM2 cells (AID 1347091); note: potency is the fitted concentration of half-maximal effect
Method in brief: as §3

[11] = qHTS of pediatric cancer cell lines to identify multiple opportunities for drug repurposing: Primary screen for BT-37 cells (AID 1347094); note: series mostly up to about 57 µM
Method in brief: as §2

[12] = qHTS of pediatric cancer cell lines to identify multiple opportunities for drug repurposing: Primary screen for NB-EBc1 cells (AID 1347095); note: potency is the fitted concentration of half-maximal effect
Method in brief: as §2

[13] = qHTS of pediatric cancer cell lines to identify multiple opportunities for drug repurposing: Primary screen for NB1643 cells (AID 1347099); note: nearly all actives have a fitted effect of over 50% in size
Method in brief: as §2

Row | Compound | Potency [1] | Potency [2] | Potency [3] | Potency [4] | Potency [5] | Potency [6] | Potency [7] | Potency [8] | Potency [9] | Potency [10] | Potency [11] | Potency [12] | Potency [13]
1 | Cc1c(CCOc2ccc(C(=O)O)cc2)c2cc(Cl)ccc2n1C(c1ccccc1)c1ccccc1 | inactive | inactive | inactive | 18.7 µM (active) | 14.8 µM (active) | inactive | inactive | 24.1 µM (active) |  |  |  |  | 
2 | COc1ccc([C@@H]2CC(=O)c3c(O)cc(O[C@@H]4O[C@H](CO[C@@H]5O[C@@H](C)[C@H](O)[C@@H](O)[C@@H]5O)[C@@H](O)[C@H](O)[C@@H]4O)cc3O2)cc1O | inactive | inactive | inactive |  | 16.6 µM (active) | inactive | inactive |  | inactive | inactive | inactive | inactive | inactive
3 | CCC(C)n1ncn(-c2ccc(N3CCN(c4ccc(OC[C@H]5CO[C@](Cn6cncn6)(c6ccc(Cl)cc6Cl)O5)cc4)CC3)cc2)c1=O (stereo not given in full) | inactive | inactive | inactive | inactive | 1.48 µM (active) | inactive | inactive | inactive | inactive | 1.66 µM (active) | inactive | 1.05 µM (active) | inactive
4 | Cc1cc(SCc2sc(-c3ccc(C(F)(F)F)cc3)nc2C)ccc1OCC(=O)O | inactive | inactive | inactive | inactive | 18.7 µM (active) | inactive | inactive |  | inactive |  | inactive | inactive | 
5 | CCOc1ccn(-c2ccc(F)cc2)c(=O)c1C(=O)Nc1ccc(Oc2ccnc(N)c2Cl)c(F)c1 | 14.8 µM (active) | inactive | inactive | 18.7 µM (active) | 13.2 µM (active) | inactive | 16.6 µM (active) |  |  | 0.059 µM (active) |  |  | 
